These results are taken from PubChem BioAssay AID1851 (National Center for Advancing Translational Sciences (NCATS), 2009).

Each structure is given as a SMILES string. Hit rate of the full screen: of about 16,000 compounds, about 5,700 (36%) were called active. Inconclusive results (about 24%) are left out. The call rests on the fitted dose curve; in most records, active means well fitted curve in the direction sought with a large enough effect; inconclusive means small, poorly fitted or top-dose-only effect, or effect the other way; inactive means no such curve, though single readings can be large or run the other way. This is one part of the list.

One may read the AC50 as the midpoint of the concentration-response curve, whichever way the signal moves.
On the % scale 0 is the no-effect control and ±100 the full control effect.

In the assay the target is Cytochrome P450 1A2 (Homo sapiens) (UniProt P05177). Briefly: Cytochrome panel assay with activity outcomes. Particulars: recombinant CYP, pro-luciferin dealkylation, luminescence, p450-cyp1a2; series mostly up to 57.1 µM; activity, negative = inhibition: at the top concentration.
Chain of Cytochrome P450 1A2 (Homo sapiens) (P05177 whole entry, looked up): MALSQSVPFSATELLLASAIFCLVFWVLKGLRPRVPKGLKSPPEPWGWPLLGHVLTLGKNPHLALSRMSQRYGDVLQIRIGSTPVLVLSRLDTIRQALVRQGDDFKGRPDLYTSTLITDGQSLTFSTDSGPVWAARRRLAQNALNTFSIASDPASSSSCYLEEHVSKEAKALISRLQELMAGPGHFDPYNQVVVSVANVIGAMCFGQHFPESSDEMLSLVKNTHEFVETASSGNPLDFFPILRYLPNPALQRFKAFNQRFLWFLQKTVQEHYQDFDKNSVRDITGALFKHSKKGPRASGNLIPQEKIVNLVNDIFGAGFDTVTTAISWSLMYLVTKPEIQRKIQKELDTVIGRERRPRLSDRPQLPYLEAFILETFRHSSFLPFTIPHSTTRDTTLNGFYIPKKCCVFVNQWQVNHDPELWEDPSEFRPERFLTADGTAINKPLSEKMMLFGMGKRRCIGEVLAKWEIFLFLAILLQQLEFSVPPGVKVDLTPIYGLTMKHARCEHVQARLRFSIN
Turning to `COc1ccc2[nH]c(-c3ccccc3)c(CCNC(C)=O)c2c1`, the concentration at half-maximal activity (AC50) is 1.26 µM (active).

`COc1cccc(-c2cncnc2NCc2cccnc2)c1`: the AC50 was 0.794 µM (active).

As to `COc1ccc(-n2c(=O)c(C)nc3cnc(N(C)C)nc32)cc1`, the AC50 was 6.31 µM (active).

With `CC(C)NCCCOc1ccc(Cl)cc1Br`, the AC50 is 0.631 µM (active).

Turning to `O=C(Nc1ccc(-n2nncc2-c2ccco2)cc1)c1cc2ccccc2oc1=O`, the “activity, negative = inhibition” value is -14.2% (inactive).

In the case of `CC(C)(C)C1CCc2c(C(=O)N/N=C/c3cccs3)csc2C1` (stereo not drawn), the “activity, negative = inhibition” value is -23.6% (inactive).

In the case of `O=C(CSc1ccc(Cl)cc1)Nc1ccc(N2CCN(c3ccccc3)CC2)c(F)c1`, the “activity, negative = inhibition” value is -16.6% (inactive).

In the case of `c1ccc2cc(Sc3ncnc4c3oc3ccccc34)ccc2c1`, the AC50 was 1.58 µM (active).

Regarding `NC1(C(=O)O)C[C@H](C(=O)O)[C@H](C(=O)O)C1` (stereo partly drawn), the “activity, negative = inhibition” value is -16.8% (inactive).

Take `CC(=O)N1CCC[C@@]2(CCN(c3ccncc3)C2)C1`: the “activity, negative = inhibition” value was 1.12% (inactive).

Consider `Cc1ccc(CNC(=O)COC(=O)c2cnccn2)cc1`, for which the AC50 is 10 µM (active).

Consider `COCCn1c(=O)c(-c2ccc(F)cc2)nc2cnc(N3CCOCC3)nc21`, for which the AC50 is 5.01 µM (active).

With `O=C(C/C=N/OCc1ccc(F)cc1Cl)c1cnc(-c2ccccc2)s1`, the AC50 was 1.78 µM (active).

`CCCC(=O)N1c2ccccc2C(N(C(C)=O)c2ccccc2)CC1C` (stereo not drawn): the “activity, negative = inhibition” value was -9.48% (inactive).

On to `Cc1nn(C)c(C)c1CNC(=O)c1cnn2c1NC(c1ccccc1)CC2C(F)(F)F` (stereo not drawn), for which the AC50 result was “inactive”.

For the compound `CCOC(=O)C1=C(c2ccccc2)N=c2s/c(=C\c3cc(OC)c(OC)c(OC)c3)c(=O)n2C1c1cccs1` (stereo not drawn), the “activity, negative = inhibition” value was 0.13% (inactive).

As for `CCOC(=O)N/N=C/c1ccc(F)cc1`, the AC50 was 11.2 µM (active).

Regarding `CCOc1ccc(Cl)cc1CNCCNCCO`, the concentration at half-maximal activity (AC50) is 15.8 µM (active).

For the compound `O=C(CCc1ccccc1)Nc1nncs1`, the AC50 was 10 µM (active).

Regarding `Cc1noc(C)c1C(=O)N1CCC2(CCCN(Cc3nccs3)C2)CC1`, the “activity, negative = inhibition” value is -9.73% (inactive).

Take `CC(C)CC(=O)N[C@H](C(=O)N[C@H](C(=O)N[C@@H](CC(C)C)[C@H](O)CC(=O)N[C@@H](C)C(=O)N[C@@H](CC(C)C)[C@H](O)CC(=O)O)C(C)C)C(C)C`: the activity, negative = inhibition was 1.07% [at 25.6 µM] (inactive).

Consider `COc1ccc2[nH]cc(CCNc3ncnc4ccc(-c5ccoc5)cc34)c2c1`, for which the AC50 is 0.316 µM (active).

For `CCC(CC)C(=O)Nc1c2cnn(-c3ccccc3)c2nc(=O)n1-c1ccccc1`, the “activity, negative = inhibition” value was -18.6% (inactive).

In the case of `O=c1cc(O)cc(/C=C\c2ccc(O)c(O)c2)o1`, the “activity, negative = inhibition” value is -7.95% (inactive).

Take `O=C1c2ccccc2C(=O)N1CCCSc1ccccc1`: the concentration at half-maximal activity (AC50) is 1 µM (active).

`CCCCN(C(=S)Nc1ccccc1)C1CCS(=O)(=O)C1` (stereo not drawn): the “activity, negative = inhibition” value is -16.7% (inactive).

In the case of `CN(C)Cc1ccccc1-c1ccc2ncnc(N(C)Cc3ccco3)c2c1`, the AC50 is 2 µM (active).

As for `Cc1cccc(C(=O)NNC(=O)C(=O)NC(C)(C)C)c1`, the “activity, negative = inhibition” value is -1.15% (inactive).

Take `COC(=O)c1ccc(C(=O)OC)c(NC(=O)CSCc2ccc(Br)cc2)c1`: the half-maximal activity concentration (AC50) is 0.891 µM (active).

For the compound `CN(C)c1ccc(-c2cncnc2NCc2ccccc2)cc1`, the AC50 was 1 µM (active).

Take `CN1C(=O)C[C@H](c2ccccc2)C1=O`: the activity, negative = inhibition was -13.8% [at 25.6 µM] (inactive).

Consider `O=c1cnc2cnc(OCc3ccccc3)nc2n1Cc1ccc(F)cc1`, for which the half-maximal activity concentration (AC50) was 12.6 µM (active).

With `O=[N+]([O-])c1ccc(N2CCCC2)cc1NCc1ccccc1`, the AC50 is 0.794 µM (active).

With `COC(=O)[C@@]1(Cc2ccccc2)[C@H]2c3cc(C(=O)N4CCCC4)n(Cc4ccc(OC)c(OC)c4)c3C[C@H]2CN1C(=O)c1ccccc1`, the “activity, negative = inhibition” value is -22.9% (inactive).

With `COc1ccc2[nH]cc(CCNc3cc(-c4cccc(C#N)c4)ncn3)c2c1`, the AC50 was 0.794 µM (active).

As to `CN1CCN(c2ncc3ncc(=O)n(-c4ccccc4)c3n2)CC1`, the half-maximal activity concentration (AC50) was 2.51 µM (active).

For the compound `COc1cccc(-c2cc3nc(-c4ccccc4)cc(N4CCC5(CC4)OCCO5)n3n2)c1`, the concentration at half-maximal activity (AC50) was 0.251 µM (active).

For the compound `CC(c1ccccc1C(O)c1ccccc1)N(C)C` (stereo not drawn), the “activity, negative = inhibition” value was -10.1% (inactive).

`CC(=O)Nc1nc2ccccc2n1Cc1ccccc1`: the AC50 was 14.1 µM (active).

For the compound `C=C(C)[C@@H]1CC=C(C(=O)O)CC1`, the “activity, negative = inhibition” value is -6.61% (inactive).

Turning to `Cc1cccc(-c2nsc(SCC(=O)Nc3nccs3)n2)c1`, the AC50 was 0.251 µM (active).

For `Nc1nc(SCC(=O)Nc2ccccc2Sc2ccc(Cl)cc2)n[nH]1`, the “activity, negative = inhibition” value is 9.65% (inactive).

Consider `O=c1c(-c2cccs2)nc2cnc(N3CCNCC3)nc2n1-c1ccccc1`, for which the AC50 was 2.51 µM (active).

Consider `Cc1ccc(NC(=O)CN2CCC(NC(=O)Cc3ccccc3)CC2)cc1C`, for which the “activity, negative = inhibition” value is -9.71% (inactive).

Turning to `CC(=O)N1N=C(c2cccc([N+](=O)[O-])c2)OC1c1ccccc1Cl` (stereo not drawn), the concentration at half-maximal activity (AC50) was 14.1 µM (active).

In the case of `COc1ccc2[nH]cc(CCNc3ccnc(-c4ccc5c(c4)OCO5)n3)c2c1`, the half-maximal activity concentration (AC50) is 0.631 µM (active).

Take `COC(=O)c1ccc(CSc2nc3cc(Cl)ccc3s2)o1`: the AC50 is 2 µM (active).

Consider `c1ccc([C@H](c2cccc3c2ccc2ccccc23)[C@H](c2ccccc2)c2cccc3c2ccc2ccccc23)cc1`, for which the activity, negative = inhibition is -9.37% [at 11.4 µM] (inactive).

For the compound `Cc1cc(=O)oc(C)c1C(=O)NCc1ccccn1`, the concentration at half-maximal activity (AC50) is 12.6 µM (active).

Turning to `CCOC(=O)c1cnc(N(C)C)nc1SC(=N)N`, the activity, negative = inhibition was -22.6% [at 2.29 µM] (inactive).

`Cc1ccc(N(C(=O)c2csnn2)C(C(=O)NC(C)(C)C)c2cccs2)cc1` (stereo not drawn): the “activity, negative = inhibition” value is 1.9% (inactive).

For the compound `O=C(Nc1ccnc(-c2cccnc2)n1)c1cccc(Cl)c1Cl`, the half-maximal activity concentration (AC50) is 0.562 µM (active).

As for `CC(C)C(=O)Nc1ccc(C(=O)NNC(=O)C(c2ccccc2)c2ccccc2)cc1`, the “activity, negative = inhibition” value is -16.1% (inactive).

For `C=CCNC(=S)N1CCN(c2ncc3c(=O)c(C(=O)O)cn(CC)c3n2)CC1`, the “activity, negative = inhibition” value was -12.9% (inactive).

On to `O=C(Cc1ccccc1)NCCSCc1ccc(Cl)cc1`, for which the AC50 was 7.08 µM (active).

As for `O=c1oc(-c2cccs2)nc2ccc(Br)cc12`, the AC50 was 2.51 µM (active).

As for `CCCCNC(=O)c1cc2nc3c(c(C(F)(F)F)n2n1)CCc1ccccc1-3`, the AC50 was 2.51 µM (active).

On to `CCN=C(Nc1ccc(Cl)cc1)c1cccnc1`, for which the “activity, negative = inhibition” value was -22% (inactive).

In the case of `Cc1c(CC(C)(C)C(=O)O)n(Cc2ccc(Cl)cc2)c2ccc(F)cc12`, the AC50 is 15.8 µM (active).

For `CN(C)Cc1ccccc1-c1ccc2ncnc(NC3CCNCC3)c2c1`, the “activity, negative = inhibition” value is -9.16% (inactive).

With `CCSc1c(C(=O)NC)ccc2c1C(=O)c1ccccc1C2=O`, the concentration at half-maximal activity (AC50) is 0.316 µM (active).

As for `Cc1cccc(C)c1OC[C@@H](N)C(C)C`, the AC50 is 12.6 µM (active).

With `COc1cc(Br)c(C(C)NC(=O)c2cccc(Br)c2)cc1OC` (stereo not drawn), the AC50 is 12.6 µM (active).
